Laboratory results taken from paper PMC7819943, “Rice protein-binding microarrays: a tool to detect cis-acting elements near promoter regions in rice”.
Whole data set: some 68,000 sequences, median “fluorescence intensity (a.u.)” near 9,100, cut for the highest 2% near 16,000. The sample as a whole holds a higher share of the highest values than the screen did.

target: OsWRKY34 (Oryza sativa, UniProt Q0JBA9 1-250); test: protein-binding microarray (RPBM); PBS, 2% BSA, 51.3 ng/ul salmon testes DNA, 50 uM zinc acetate, 200 nM TF, 25 C, 1 h; high values mean tight binding; conditions: protein: recombinant; tags: N-terminal polyhistidine and DsRed monomer fusion (pET32a); label: CyDye5-dUTP incorporated in the synthesized complementary strand; 3' TTTTT single-stranded linker to array surface; dsDNA, one strand shown
Summary of the method: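 Transcription factors were made in E. coli BL21-CodonPlus as N-terminal fusions to a polyhistidine tag and DsRed, then purified on Ni–NTA. After primer extension with Cy5-dUTP and blocking with 2% BSA, a custom Agilent array was exposed for 1 h at 25 °C to 200 nM protein in PBS, 2% BSA, salmon testes DNA and 50 µM zinc acetate. Washed arrays were scanned on an Axon 4000B, and the binding signal is per-feature fluorescence intensity in arbitrary units.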

Chain of OsWRKY34 (Q0JBA9 entry or part of it): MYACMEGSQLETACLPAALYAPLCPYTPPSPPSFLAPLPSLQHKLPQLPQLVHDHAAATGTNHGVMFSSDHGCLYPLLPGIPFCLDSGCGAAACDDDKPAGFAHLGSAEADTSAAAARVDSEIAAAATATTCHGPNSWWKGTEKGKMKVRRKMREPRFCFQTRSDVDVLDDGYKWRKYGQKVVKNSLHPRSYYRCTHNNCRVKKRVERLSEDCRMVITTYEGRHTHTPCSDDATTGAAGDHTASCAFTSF

| Sequence | binding signal |
| --- | --- |
| GCTAGACACAGGCAACCAAACACACCCTAACACTCACTGTCGGAGTCACCTAGTGCAG | 9290 fluorescence intensity (a.u.) |
| TCGTTGATTTTTGACATGATGTTTGACCATTCTTATTATTCGGAGTCACCTAGTGCAG | 9750 fluorescence intensity (a.u.) |
| CATGTCGTCGTCGTGGTGGTGGTGGTGGTGGTGGGGCGGGCGGAGTCACCTAGTGCAG | 43400 fluorescence intensity (a.u.) |
| ATATGTTGTTTGACTTTTTTCATAGTCAGAAGTCTATTGGCGGAGTCACCTAGTGCAG | 19000 fluorescence intensity (a.u.) |
| CCGACTGCTCAATCACCACCGGTCTGACCGGCTACCAGAGCGGAGTCACCTAGTGCAG | 17200 fluorescence intensity (a.u.) |
| GCATTAGAACGAGCGCACCCACTTTCAGTTCTCAAATTATCGGAGTCACCTAGTGCAG | 8670 fluorescence intensity (a.u.) |
| CTAACCCGCGCCCCAACCCTAGCCGCCTCCGCCCCGCCTCCGGAGTCACCTAGTGCAG | 8920 fluorescence intensity (a.u.) |
| TGGAGGTGGGGAGGATGCGGGAGAGGGAGGTGATGATGGGCGGAGTCACCTAGTGCAG | 8790 fluorescence intensity (a.u.) |
| TGTTATTATGTTTCAGGAATACTTCCTCTGGTTATAAATACGGAGTCACCTAGTGCAG | 9850 fluorescence intensity (a.u.) |
| AAGATATTTTCAATGTATTTTTTTATTGTTGACTTTTAAACGGAGTCACCTAGTGCAG | 9030 fluorescence intensity (a.u.) |
| GCCGTGGTGGTGTGGGGATCGTGTTGTGGCGGCGGATTGGCGGAGTCACCTAGTGCAG | 8690 fluorescence intensity (a.u.) |
| CGTTTCAAAATATTTAACACCGTTGACTTTTTAGTACGTGCGGAGTCACCTAGTGCAG | 31100 fluorescence intensity (a.u.) |
| CGTGTTCTTGCCTGCGTATATACGGTGTACGTACACACGTCGGAGTCACCTAGTGCAG | 8870 fluorescence intensity (a.u.) |
| CGTCCGTCTCCATCTGACACCTCCCAGTGCTTGCGCCCATCGGAGTCACCTAGTGCAG | 8030 fluorescence intensity (a.u.) |
| GGTTTTCCCTGGATGCCGAGAGGGTTTGGGTGCGCGCCGCCGGAGTCACCTAGTGCAG | 8910 fluorescence intensity (a.u.) |
| CTGGCTCGCTCTCTCTCTCTCTCTCGTGGTGTGGTGTGGACGGAGTCACCTAGTGCAG | 9310 fluorescence intensity (a.u.) |
| CAGACACATACCTTTCATGCTTCAACTTTTGTATGTTTGTCGGAGTCACCTAGTGCAG | 8170 fluorescence intensity (a.u.) |
| AGGGATGGTTGGACTTATTTCTTTCGCGTTTTCCTTGGGTCGGAGTCACCTAGTGCAG | 10900 fluorescence intensity (a.u.) |
| ATATATATATATATATATATATATATATATATGCGCAGAGCGGAGTCACCTAGTGCAG | 9140 fluorescence intensity (a.u.) |
| CCTTTCCTAAGTCTCTGTTTTAACATCTCTATTGGGGCATCGGAGTCACCTAGTGCAG | 8940 fluorescence intensity (a.u.) |
| CACCCACCAAGTACTCTTTTTACTTTTACCACAGCGCATACGGAGTCACCTAGTGCAG | 9050 fluorescence intensity (a.u.) |
| ACCACCCTACCTAGCTTAGAATATTTACCATGCATTCTCTCGGAGTCACCTAGTGCAG | 11100 fluorescence intensity (a.u.) |

| Sequence | binding signal |
| --- | --- |
| GCACCCCTGTTTTCTCAGCGATCATGGCTGTAATACTGAACGGAGTCACCTAGTGCAG | 8070 fluorescence intensity (a.u.) |
| CCATTTGTCCACCACCACCTCCACCACCTGACACGTCGTCCGGAGTCACCTAGTGCAG | 8050 fluorescence intensity (a.u.) |
| GTACGCAACTTGTCCGCAGCCGCGACCCCGACCCGACCCGCGGAGTCACCTAGTGCAG | 8200 fluorescence intensity (a.u.) |
| CGTTTCAAAATGTTTGACACCGTTGACTTTTTAGTACATGCGGAGTCACCTAGTGCAG | 35900 fluorescence intensity (a.u.) |
| AGTTAATCCTTGTTAAACTTTGGTTTCAAAACAATTTCCCCGGAGTCACCTAGTGCAG | 65500 fluorescence intensity (a.u.) |
| GGAGATCTTATACCCGATTTTACTGTTGAGGATTGTGACTCGGAGTCACCTAGTGCAG | 8640 fluorescence intensity (a.u.) |
| CCGCCGCTTCCTCGCCACCGCCGCTGCCGCCGCCACTTCCCGGAGTCACCTAGTGCAG | 19400 fluorescence intensity (a.u.) |
| ATCACGGGATTACACAGCAAAGTAGCAAAGCTAAATTTTACGGAGTCACCTAGTGCAG | 63700 fluorescence intensity (a.u.) |
| GTACACGTTACCCGCGTGGGTGTGGGTATGGGGATGATTTCGGAGTCACCTAGTGCAG | 11700 fluorescence intensity (a.u.) |
| GGGGTGGAATTGTGTTGGGTTTCTTTGGTTGAGGAGAGAGCGGAGTCACCTAGTGCAG | 16000 fluorescence intensity (a.u.) |
| AAATGTTACAATCATGCTCCAAACTCACACCTTGTTTAACCGGAGTCACCTAGTGCAG | 8540 fluorescence intensity (a.u.) |
| GGAGGGGCGGGGTGGCGCGGCGAGGCCGGCGACAAGGCCGCGGAGTCACCTAGTGCAG | 9130 fluorescence intensity (a.u.) |
| ATCTATCACCATCTCTCCTTGATCTTGTGCACCTTACAAACGGAGTCACCTAGTGCAG | 16800 fluorescence intensity (a.u.) |
| TCCCCATCTCCGCCGCAGCCCTCGTCGTCGTCCTCGTCCTCGGAGTCACCTAGTGCAG | 18900 fluorescence intensity (a.u.) |
| GAGGAAACATCTATCCCGGTCAAAGCCTGAGCATGTACACCGGAGTCACCTAGTGCAG | 8210 fluorescence intensity (a.u.) |
| TTCCTCCGTCTGCGTGCCGGCTTCTGTCTTCCTCCGCGCGCGGAGTCACCTAGTGCAG | 17300 fluorescence intensity (a.u.) |
| ATCTCTTTCATCCGATTACTGTGTTTTTTCTGTGGTCCAACGGAGTCACCTAGTGCAG | 8410 fluorescence intensity (a.u.) |
| TATTGACTTTGGTCAAAGTCAAACTGTTTTAAATTTCACTCGGAGTCACCTAGTGCAG | 10500 fluorescence intensity (a.u.) |
| TCTTGGGCTTGGGCCTTTGCTATTGTATTGGGTTGGGCCTCGGAGTCACCTAGTGCAG | 8400 fluorescence intensity (a.u.) |
| ATAAGATATTTTTGACTTTGGTCAAAGTCAAATTGTTTCACGGAGTCACCTAGTGCAG | 15300 fluorescence intensity (a.u.) |
| ATCCGATCTCTCTTCTCATTCTCTTCTCTTGGTTTGGGGTCGGAGTCACCTAGTGCAG | 8220 fluorescence intensity (a.u.) |
| TGCTAAAAAGTCAACGGTGTCAAACATTTCGAAACGGAGGCGGAGTCACCTAGTGCAG | 10900 fluorescence intensity (a.u.) |
